High-throughput results: PubChem, National Center for Advancing Translational Sciences (NCATS)
Hits are enriched below; roughly 7.5% of the tested compounds scored in any of these assays.
B2AR arrestin: agonists driving beta-arrestin recruitment to human beta2-adrenergic receptor | AID 492947 | 0.02% of 330,000 active | Potency, µM (series often up to 46.1 µM), for inactives: at the top dose activation, actives largely listed as activators | beta-arrestin recruitment to beta2AR, cell-based reporter;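 note: potency is the fitted concentration of half-maximal effect; 0% = DMSO controls and full agonism = EC100 isoproterenol or metaproterenol; nearly all actives have a fitted effect of over 65% in size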
Gal4-VP16 FLuc: Gal4-VP16 reporter inhibition counter-screen | Potency, µM (doses to about 53.6 µM), for inactives: at the highest dose activity, negative = inhibition, usual class: inhibitors | Drosophila S2 Gal4-VP16 UAS-luciferase, luminescence, 20 h | 3.5% of 310,000 active | AID 2546;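 note: Gal4-VP16 expression switched on by copper sulfate through the metallothionein promoter; potency is the fitted concentration of half-maximal effect; nearly all actives have a fitted effect of over 50% in size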
TSHR antag: human thyrotropin receptor antagonism; AID 504810; 0.2% of 330,000 active; TSHR-expressing cells, TSH-stimulated cAMP HTRF, 2 h; active compounds read low; P16473; activity change, negative = inhibition, % at 11.5 µM;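 active = activity change below a set negative limit, meaning inhibition stronger than a set level, cut at about -70% in these data; inconclusive = activity change between two set negative limits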
Target sequence (P16473 whole entry, looked up): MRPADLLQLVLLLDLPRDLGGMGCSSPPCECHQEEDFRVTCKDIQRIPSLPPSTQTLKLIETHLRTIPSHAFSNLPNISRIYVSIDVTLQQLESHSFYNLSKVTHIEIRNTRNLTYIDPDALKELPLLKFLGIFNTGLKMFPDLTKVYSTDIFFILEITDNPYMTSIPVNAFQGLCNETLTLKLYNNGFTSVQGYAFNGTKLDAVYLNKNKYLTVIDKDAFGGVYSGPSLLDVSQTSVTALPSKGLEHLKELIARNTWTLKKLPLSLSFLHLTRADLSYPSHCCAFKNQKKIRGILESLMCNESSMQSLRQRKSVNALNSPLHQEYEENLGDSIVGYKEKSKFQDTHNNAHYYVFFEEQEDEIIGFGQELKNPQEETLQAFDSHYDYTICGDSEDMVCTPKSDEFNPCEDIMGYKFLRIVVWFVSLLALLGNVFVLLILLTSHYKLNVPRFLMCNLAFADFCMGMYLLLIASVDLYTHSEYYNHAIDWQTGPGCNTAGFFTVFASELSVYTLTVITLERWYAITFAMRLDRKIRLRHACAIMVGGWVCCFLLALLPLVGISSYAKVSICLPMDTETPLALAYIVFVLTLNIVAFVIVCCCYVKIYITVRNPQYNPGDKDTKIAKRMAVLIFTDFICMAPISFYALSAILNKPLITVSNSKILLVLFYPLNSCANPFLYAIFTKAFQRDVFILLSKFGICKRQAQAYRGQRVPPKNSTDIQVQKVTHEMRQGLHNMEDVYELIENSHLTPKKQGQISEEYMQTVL
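Cell-based HTRF cAMP assay; TSHR cells + compound, TSH EC80 (4nM final), 2 h, 37 deg C. Lysis with anti-cAMP cryptate and cAMP-d2, 30 min RT, read 665/620 nm.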
ELG1 repair inh: ELG1-dependent DNA repair inhibition; HEK293T ELG1-luciferase reporter, luminescence, 16 h; DNA damage induced by 5-fluorouridine; 2.3% of 330,000 active; Potency, µM (titrated, usually from 46.1 µM), for the others: at the highest dose activity change, negative = inhibition, hits mostly inhibitors; note: potency is the fitted concentration of half-maximal effect; nearly all actives have a fitted effect of over 55% in size
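Quantitative HTS, concentration-response format. 2,000 cells/well co-treated with 5-fluorouridine and compound, 16 hr in 5% CO2 at 37 °C; ONE-Glo luminescence read after 30 min.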
RORg inh: ROR gamma (mouse) transcription inhibition. Drosophila S2 Gal4-RORgamma UAS-luciferase reporter, 20 h. Potency, µM (series often up to 53.6 µM), without a hit: top-dose activity change, negative = inhibition, most hits filed as inhibitors. 5.4% of 310,000 active. AID 2551; note: potency is the fitted concentration of half-maximal effect; nearly all actives have a fitted effect of over 60% in size
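Compounds are pin-transferred onto Drosophila Schneider cells expressing a copper-inducible Gal4–ROR gamma transactivation domain fusion. After 1 hr, copper sulfate is added to 700 uM final; luciferase is read 20 hr later.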
ELG1 FLuc counter: luciferase inhibition in cell-free luciferin readout for ELG1 hits | 3% of 350 active | AID 624247 | cell-free firefly luciferase luminescence counter-screen, ViewLux | Potency, µM (highest dose often 46.1 µM), inactives show at the highest dose activity change, negative = inhibition, most hits filed as inhibitors | shares compounds with ELG1 repair inh; note: potency is the fitted concentration of half-maximal effect
ELG1-Luc inh: confirmation of human ELG1-dependent DNA repair inhibitors; shares compounds with ELG1 repair inh; AID 624248; 68% of 670 active; Potency, µM (series often up to 46.1 µM), for the others: at the highest dose activity change, negative = inhibition, most hits filed as inhibitors; HEK293T ELG1-luciferase levels, luminescence; cells co-treated with 5-fluorouridine; note: potency is the fitted concentration of half-maximal effect; nearly all actives have a fitted effect of over 55% in size
ELG1-Luc MMS: MMS-stimulated human ELG1 repair inhibition, confirmed; Potency, µM (top dose mostly 46.1 µM), inactives show at the highest dose activity change, negative = inhibition, most hits filed as inhibitors; HEK293T luciferase-tagged ELG1 level, MMS stimulated; shares compounds with ELG1 repair inh; 53% of 670 active; note: potency is the fitted concentration of half-maximal effect; nearly all actives have a fitted effect of over 60% in size
ELG1 5FU viab: confirmation of ELG1 repair inhibitors: viability with 5FU. shares compounds with ELG1 repair inh. cell viability with 5-FU, ELG1-dependent repair. 670 tested, under 10 active. Potency, µM (series often up to 46.1 µM), inactives show at the highest dose activity change, negative = viability loss, usual class: cytotoxic;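 note: ELG1-luc HEK293T cells cotreated with 5-fluorouridine at 10 µM final; potency is the fitted concentration of half-maximal effect; viability measured 16 h after compound addition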
ELG1 MMS viab: confirmation of ELG1 repair inhibitors: viability with MMS | shares compounds with ELG1 repair inh | Cell viability with MMS, ELG1-dependent DNA repair | Potency, µM (titrated, usually from 46.1 µM), inactives show at the top dose activity change, negative = viability loss, actives largely listed as cytotoxic | 33% of 670 active | AID 624251;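 note: ELG1-luc HEK293T cells co-treated with 10 µM MMS; potency is the fitted concentration of half-maximal effect; viability read 16 h after compound addition; nearly all actives have a fitted effect of over 60% in size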
Cell viab unstim: affects unstimulated cell viability, ELG1 hit counter-screen; cell viability counter-screen, unstimulated, luminescence; Potency, µM (series often up to 45.9 µM), without a hit: top-dose activity change, negative = loss of viability, most hits filed as cytotoxic; 8% of 900 active; shares compounds with ELG1 repair inh;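 note: potency is the fitted concentration of half-maximal effect; compound exposure lasted 16 hours before reading; nearly all actives have a fitted effect of over 55% in size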
FLuc enzyme: counter-screen for ELG1 repair inhibitors: firefly luciferase inhibition; shares compounds with ELG1 repair inh; purified firefly luciferase, luminescence counter-screen; Potency, µM (series often up to 57.5 µM), inactives show at the top dose activity, negative = inhibition, hits mostly inhibitors; 10% of 350 active; AID 624253; note: potency is the fitted concentration of half-maximal effect
Active calls of the source: *; ? = inconclusive; / = no result given; ! = not active in a repeat. Unless noted, calls come from the whole dose curve; as a rule, active = well fitted curve in the direction sought with a large enough effect; inconclusive = small, poorly fitted or top-dose-only effect, or another doubt; inactive = no such curve, though single readings can be large; an effect the other way counts as inactive or inconclusive. Unless noted, % is set by controls: 0 for no effect and ±100 for the full control effect.

SMILES	B2AR arrestin	Gal4-VP16 FLuc	TSHR antag	ELG1 repair inh	RORg inh	ELG1 FLuc counter	ELG1-Luc inh	ELG1-Luc MMS	ELG1 5FU viab	ELG1 MMS viab	Cell viab unstim	FLuc enzyme
c1cncc(-c2cc(NCc3cccs3)ncn2)c1	/	-14%	/	/	7%	/	/	/	/	/	/	/
COc1ccccc1CCn1c(=O)c(C)nc2cncnc21	/	0%	/	/	-15%	/	/	/	/	/	/	/
COc1ccc(C(=O)c2ccc(Br)cc2)cc1	7%	-18%	-10	1.2µM*	34%	/	43%	0%	2%	-17%	7%	/
COc1ccc(-c2csc(NC(=O)c3ccc(OCC(=O)N4CCOCC4)c(OC)c3)n2)cc1OC	0%	-10%	9	4.6µM*	0%	/	4µM*	14µM*	?	25µM*	16µM*	/
COc1ccc(-c2cn[nH]c2-c2ccc(O)cc2O)cc1OC	-1%	-3%	-1	-12%	-3%	/	/	/	/	/	/	/
CCc1nc2c(c(=O)[nH]1)C1(CCCC1)Cc1ccccc1-2	0%	-6%	-15	5%	17%	/	/	/	/	/	/	/
COc1cc(-c2cc(C(=O)Nc3cc(S(=O)(=O)N4CCOCC4)ccc3C)c3ccccc3n2)cc(OC)c1OC	0%	/	-14	3.7µM*	/	/	5µM*	?	?	-4%	?	/
O=C(c1ccccc1)n1c(=S)nc2ccccn21	0%	?	-6	?	?	/	/	/	/	/	/	/
Cc1ccc2c(c1)sc1nc(=O)n(-c3ccccc3)c(=O)n12	0%	29%	-2	?	9%	54%	/	/	/	/	1%	?
COc1ccccc1-c1nnc2n1N=C(c1c(OC)cccc1OC)CS2	/	1%	/	/	-6%	/	/	/	/	/	/	/
CCn1c(SCC(=O)Nc2ccc(Br)cn2)nnc1C1CC1	4%	-6%	14	14%	20%	/	/	/	/	/	/	/
O=C(N/N=C\c1ccc2c(c1)OCO2)c1ccco1	-1%	-25%	-3	?	-44%	/	/	/	/	/	/	/
Cc1ccc(NC(=O)Cn2cc(C(F)(F)F)cc(Cl)c2=O)cc1S(=O)(=O)N1CCCCC1	0%	/	-11	?	/	/	/	/	/	/	/	/
COc1ccc(CC(=O)Nc2cc(S(=O)(=O)N3CCCCC3)ccc2C)cc1OC	0%	?	-36	2.1µM*	?	/	?	1.4µM*	3%	2.5µM*	?	/
CC1(C)Cc2c(c(N3CCOCC3)nc3sc(C(=O)N4CCCCC4)c(N)c23)CO1	0%	2%	-14	0.21µM*	-12%	20%	0.45µM*	1%	?	-4%	-2%	-12%
O=C(N/N=C/c1cc(Br)c(O)c(Br)c1)c1cccc(C(F)(F)F)c1	0%	6%	-10	-1%	6%	/	/	/	/	/	/	/
O=C(c1cc(COc2ccc3ncccc3c2)on1)N1CCCC1	0%	13µM*	-32	?	?	25%	41%	13µM*	-1%	16µM*	?	?
O=NN(CCc1ccncc1)c1ccc(OCc2ccccc2)cc1	0%	6.3µM*	-15	0.82µM*	7.1µM*	6%	?	2.8µM*	-2%	3.5µM*	-10%	-7%
O=C1CCCC(C(C(=O)OCc2ccccc2)C(=O)OCc2ccccc2)C1 (stereo not given)	/	6%	/	/	9%	/	/	/	/	/	/	/
CCC(C)[C@H]1CNCCN1CCc1cc(C(F)(F)F)cc(C(F)(F)F)c1 (stereo not given in full)	0%	/	10	3.5µM*	/	/	-9%	22µM*	?	22µM*	?	/
COCCNC(=O)CCc1nnc2ccc(N3CCC(C)CC3)nn12	0%	-6%	0	8%	7%	/	/	/	/	/	/	/
COc1ccc(-c2noc(CCCC(=O)NC3CCCC3)n2)cc1	0%	14µM*	-6	4.6µM*	4.5µM*	/	?	5.6µM*	1%	7.1µM*	?	/
CC(C)C[C@H](NC(=O)[C@H](Cc1ccccc1)NC(=O)[C@H](Cc1ccccc1)NC(=O)[C@@H](N)CO)C(=O)N[C@@H](CCCN=C(N)N)C(=O)N[C@@H](CC(N)=O)C(=O)O	/	2%	/	/	11%	/	/	/	/	/	/	/
CCCC1(C(=O)OC)C=C2C(=C(c3ccccc3)C(=O)C2C)CN1 (stereo not given)	/	-12%	/	/	-3%	/	/	/	/	/	/	/
COc1ccc2cc3c(N)nn(C(=O)c4ccc(Cl)c([N+](=O)[O-])c4)c3nc2c1	-1%	-2%	1	1.6µM*	18%	/	3.5µM*	7.9µM*	5%	7%	7%	/
CCOC(=O)C1CCN(c2cc3c(cc2NC(=O)c2ccc(F)cc2)n(C)c(=O)n3C)CC1	0%	3%	-4	2.3µM*	-14%	-12%	2.5µM*	14µM*	?	25µM*	25µM*!	-3%
COc1ccc(/C=C/c2cnc3ccccc3n2)cc1OC	/	/	/	/	/	-8%	/	/	/	/	-4%	0.21µM*
O=C(OCC(=O)N1CCCC1)c1ccccc1C(=O)c1ccccc1	0%	/	6	?	/	/	/	/	/	/	/	/
